# Measured values as given in the supplement of paper PMC8728848.
# The full list was thinned out, with the strongest signals kept by preference.
# B1: EUL D1A second (Oryza sativa) (protein)
# chain: GAATACTIGGVPVHTVRVFSAAGEDYCLTVRNGTACLAPKNPRDDYQHWIKDMRHSNKIRDEEGYPAFALVNKVTGEAIKHSTGQGHPVKLVPYNPEYQDESVLWTESKDVGKGFRCIRMVNNIYLNFDAFHGDKDHGGIHDGTEIVLWKWCEGDNQRWKILPWILEQKLISEEDLNSAVDHHHHHH
# Columns and labels:
# Assay in all cases: glycan array binding signal (z-score within array); higher = stronger binding
# Conditions in all cases: glycan notation: IUPAC condensed, linker removed
# [1] = target: Fuc(a1-2)Gal(b1-3)GlcNAc(b1-3)Gal(b1-4)Glc
# Outline: (§1)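 Glycan array data were curated from 3228 arrays in the Consortium for Functional Glycomics database and kept only where the protein sequence was available. Glycan names were converted to IUPAC-condensed notation, and columns mapping to the same glycan were averaged. The binding signal is a within-array Z-score, averaged across arrays of the same protein sequence at different concentrations or buffers and across linkers. Negative Z-scores can be read as non-binding.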
# [2] = target: Fuc(a1-2)Gal(b1-3)GlcNAc(b1-3)GalNAc
# Outline: as §1
# [3] = target: Fuc(a1-2)Gal(b1-3)[Fuc(a1-4)]GlcNAc(b1-2)Man(a1-3)[Fuc(a1-2)Gal(b1-3)[Fuc(a1-4)]GlcNAc(b1-2)Man(a1-6)]Man(b1-4)GlcNAc(b1-4)[Fuc(a1-6)]GlcNAc(b1-4)[Fuc(a1-6)]GlcNAc
# Outline: as §1
# [4] = target: Fuc(a1-2)Gal(b1-3)[Fuc(a1-4)]GlcNAc(b1-3)[Gal(b1-4)GlcNAc(b1-6)]Gal(b1-4)Glc
# Outline: as §1
# [5] = target: Fuc(a1-2)Gal3S(b1-4)GlcNAc
# Outline: as §1
# [6] = target: Fuc(a1-2)Gal6S(b1-3)GlcNAc6S
# Outline: as §1
# [7] = target: Fuc(a1-2)[GalNAc(a1-3)]Gal
# Outline: as §1
# [8] = target: Fuc(a1-2)[GalNAc(a1-3)]Gal(b1-4)GlcNAc
# Outline: as §1
# [9] = target: Fuc(a1-2)[GalNAc(a1-3)]Gal(b1-4)GlcNAc(b1-3)Gal(b1-4)GlcNAc
# Outline: as §1
# [10] = target: Fuc(a1-2)[GalNAc(a1-4)]Gal(b1-4)GlcNAc
# Outline: as §1
# [11] = target: Fuc(a1-2)[GalNAc(b1-3)]Gal
# Outline: as §1
# [12] = target: Fuc(a1-3)[Gal(b1-4)]GlcNAc(b1-2)Man
# Outline: as §1
# [13] = target: Fuc(a1-3)[Gal(b1-4)]GlcNAc(b1-3)Gal(b1-4)[Fuc(a1-3)]GlcNAc
# Outline: as §1
# [14] = target: Fuc(a1-3)[Gal(b1-4)]GlcNAc(b1-3)GalNAc
# Outline: as §1
# [15] = target: Fuc(a1-3)[Gal(b1-4)]GlcNAc6S
# Outline: as §1
# [16] = target: Gal(a1-3)GalNAc
# Outline: as §1
# [17] = target: Gal(a1-4)GlcNAc
# Outline: as §1
# [18] = target: Gal(b1-3)Gal
# Outline: as §1
# [19] = target: Gal(b1-3)GalNAc(b1-3)Gal(a1-4)Gal(b1-4)Glc
# Outline: as §1
# [20] = target: Gal(b1-3)GlcNAc(b1-3)Gal(b1-4)GlcNAc(b1-2)[Gal(b1-3)GlcNAc(b1-3)Gal(b1-4)GlcNAc(b1-6)]Man(a1-6)[Gal(b1-3)GlcNAc(b1-3)Gal(b1-4)GlcNAc(b1-2)Man(a1-3)]Man(b1-4)GlcNAc(b1-4)[Fuc(a1-6)]GlcNAc
# Outline: as §1
# [21] = target: Gal(b1-3)GlcNAc(b1-3)Gal(b1-4)GlcNAc(b1-3)Gal(b1-4)GlcNAc(b1-2)[Gal(b1-3)GlcNAc(b1-3)Gal(b1-4)GlcNAc(b1-3)Gal(b1-4)GlcNAc(b1-6)]Man(a1-6)[Gal(b1-3)GlcNAc(b1-3)Gal(b1-4)GlcNAc(b1-3)Gal(b1-4)GlcNAc(b1-2)Man(a1-3)]Man(b1-4)GlcNAc(b1-4)[Fuc(a1-6)]GlcNAc
# Outline: as §1
# [22] = target: Gal(b1-4)Gal
# Outline: as §1
# [23] = target: Gal(b1-4)GlcNAc(b1-2)Man
# Outline: as §1
# [24] = target: Gal(b1-4)GlcNAc(b1-2)Man(a1-3)[Man(a1-6)]Man(b1-4)GlcNAc(b1-4)GlcNAc
# Outline: as §1
# [25] = target: Gal(b1-4)GlcNAc(b1-2)[Gal(b1-4)GlcNAc(b1-4)]Man(a1-3)[GlcNAc(b1-4)][Gal(b1-4)GlcNAc(b1-2)[Gal(b1-4)GlcNAc(b1-6)]Man(a1-6)]Man(b1-4)GlcNAc(b1-4)GlcNAc
# Outline: as §1
# [26] = target: Gal(b1-4)GlcNAc(b1-2)[Gal(b1-4)GlcNAc(b1-6)]Man(a1-6)[GlcNAc(b1-4)][Gal(b1-4)GlcNAc(b1-2)Man(a1-3)]Man(b1-4)GlcNAc(b1-4)GlcNAc
# Outline: as §1
# [27] = target: Gal(b1-4)GlcNAc(b1-3)Gal(b1-3)GlcNAc
# Outline: as §1
# [28] = target: Gal(b1-4)GlcNAc(b1-3)Gal(b1-4)Glc
# Outline: as §1
# [29] = target: Gal(b1-4)GlcNAc(b1-3)Gal(b1-4)GlcNAc
# Outline: as §1
# [30] = target: Gal(b1-4)GlcNAc(b1-3)Gal(b1-4)GlcNAc(b1-2)[Gal(b1-4)GlcNAc(b1-3)Gal(b1-4)GlcNAc(b1-6)]Man(a1-6)[Gal(b1-4)GlcNAc(b1-3)Gal(b1-4)GlcNAc(b1-2)Man(a1-3)]Man(b1-4)GlcNAc(b1-4)[Fuc(a1-6)]GlcNAc
# Outline: as §1
# [31] = target: Gal(b1-4)GlcNAc(b1-3)Gal(b1-4)GlcNAc(b1-3)Gal(b1-4)GlcNAc(b1-3)Gal(b1-4)GlcNAc(b1-3)Gal(b1-4)GlcNAc(b1-3)Gal(b1-4)GlcNAc(b1-2)Man(a1-3)[Gal(b1-4)GlcNAc(b1-3)Gal(b1-4)GlcNAc(b1-3)Gal(b1-4)GlcNAc(b1-3)Gal(b1-4)GlcNAc(b1-3)Gal(b1-4)GlcNAc(b1-3)Gal(b1-4)GlcNAc(b1-2)Man(a1-6)]Man(b1-4)GlcNAc(b1-4)GlcNAc
# Outline: as §1
# [32] = target: Gal(b1-4)GlcNAc(b1-6)Gal(b1-4)GlcNAc
# Outline: as §1
# [33] = target: Gal(b1-4)GlcNAc(b1-6)[Gal(b1-4)GlcNAc(b1-3)]GalNAc
# Outline: as §1
binder,measurement,setting,value
B1,glycan array binding signal (z-score),[1],-1.01
same,glycan array binding signal (z-score),[2],-0.565
same,glycan array binding signal (z-score),[3],0.045
same,glycan array binding signal (z-score),[4],1.09
same,glycan array binding signal (z-score),[5],0.228
same,glycan array binding signal (z-score),[6],1.43
same,glycan array binding signal (z-score),[7],-0.789
same,glycan array binding signal (z-score),[8],-1.07
same,glycan array binding signal (z-score),[9],-0.086
same,glycan array binding signal (z-score),[10],0.772
same,glycan array binding signal (z-score),[11],-0.072
same,glycan array binding signal (z-score),[12],0.112
same,glycan array binding signal (z-score),[13],-0.106
same,glycan array binding signal (z-score),[14],0.566
same,glycan array binding signal (z-score),[15],-0.105
same,glycan array binding signal (z-score),[16],-1.42
same,glycan array binding signal (z-score),[17],-1.01
same,glycan array binding signal (z-score),[18],-0.342
same,glycan array binding signal (z-score),[19],2.08
same,glycan array binding signal (z-score),[20],4.86
same,glycan array binding signal (z-score),[21],4.47
same,glycan array binding signal (z-score),[22],3.37
same,glycan array binding signal (z-score),[23],1.59
same,glycan array binding signal (z-score),[24],-0.232
same,glycan array binding signal (z-score),[25],-0.986
same,glycan array binding signal (z-score),[26],-0.799
same,glycan array binding signal (z-score),[27],-0.245
same,glycan array binding signal (z-score),[28],-0.283
same,glycan array binding signal (z-score),[29],-0.532
same,glycan array binding signal (z-score),[30],3.31
same,glycan array binding signal (z-score),[31],0.069
same,glycan array binding signal (z-score),[32],-0.144
same,glycan array binding signal (z-score),[33],-0.385
